Only a selection was taken, and hits are over-represented in it overall.
p53null 32C kill – qHTS Screen for Compounds that Selectively Target Cancer Cells with p53 Mutations: Cytotoxicity of p53 Null Cells at the Permissive Temperature; Potency, µM (series often up to 46.1 µM), without a hit: at the top dose activity change, negative = cytotoxicity, most hits filed as cytotoxic; H1299-neo p53 null cells, ATP luminescence, 24 h, 32C; AID 903, 2007; 55,000 tested, 0.62% active;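 note: 0% = DMSO only and -100% = full killing by 100 µM tamoxifen; nearly all actives have a fitted effect of over 55% in size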
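Luminescent ATP readout gave cell viability of p53-null H1299-neo cells after a 24 h compound exposure at the permissive 32C. Titrations ran up to 46 uM, and AC50s were fitted with the standard Hill equation.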
NTMT1 inhibitor – Primary qHTS for Inhibitors of N-terminal methyltransferase 1 (NTMT1): MTaseGlo Assay. N-terminal Xaa-Pro-Lys N-methyltransferase 1 (Homo sapiens), Q9BV86. NTMT1 MTase-Glo SAH luminescence, purified enzyme. Potency, µM (top dose mostly 114 µM), inactives show at the highest dose activity change, negative = inhibition, hits mostly inhibitors. 59,000 tested, 2.5% active. AID 1645870, 2021;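 note: plate controls were DMSO vehicle for no effect and no enzyme for full effect; nearly all actives have a fitted effect of over 65% in size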
Target sequence (Q9BV86 whole entry, looked up): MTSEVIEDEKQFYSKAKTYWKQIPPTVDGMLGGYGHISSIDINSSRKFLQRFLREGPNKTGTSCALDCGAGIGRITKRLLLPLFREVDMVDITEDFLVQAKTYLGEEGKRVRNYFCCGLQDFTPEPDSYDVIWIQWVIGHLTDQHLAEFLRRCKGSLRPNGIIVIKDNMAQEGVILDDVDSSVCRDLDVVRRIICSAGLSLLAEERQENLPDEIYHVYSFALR
OvCa metastasis – Primary qHTS assay for Inhibitors of ovarian cancer metastasis using an organotypic tumor microenvironment (TME) model. AID 1963576, 2024. 46,000 tested, 0.1% active. Potency, µM (doses to about 45.8 µM), for the others: at the highest dose activity change, negative = inhibition, most hits filed as inhibitors. SKOV3ip1-GFP adhesion/invasion on 3D omental model, fluorescence;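 note: plate controls were DMSO wells for no effect and tomatine positive control wells for full effect; nearly all actives have a fitted effect of over 65% in size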
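A 3D layer of primary human omental fibroblasts, mesothelial cells, fibronectin and collagen I, grown 48 hr, received SKOV3ip1-GFP cells in serum-free medium plus compounds at 0.36-46 umol/L. After 2 hr RT and 16 hr 37 C, fixed adherent GFP cells were counted; normalized to DMSO and tomatine.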
p53null 39C tox – qHTS Screen for Compounds that Selectively Target Cancer Cells with p53 Mutations: Cytotoxicity of p53 Null Cells at the Nonpermissive Temperature | H1299 p53-null (neo) cells, 39C, ATPlite viability, 24 h | 55,000 tested, 0.97% active | Potency, µM (doses to about 46.1 µM), for the others: top-dose activity, negative = cell killing, most hits filed as cytotoxic;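 note: 0% = DMSO only and -100% = full killing by 100 µM tamoxifen; nearly all actives have a fitted effect of over 50% in size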
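Cells seeded at 600/well, 37C overnight. Compound added (up to 46 uM), plates shifted to 39C for 24 hr. ATPlite added, luminescence read after 20 min at room temperature.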
* = called active by the depositor; i = inactive; ? = inconclusive; nt = no result given; ! = repeats disagree; [ ] = remark or other dose. Calls come from the whole dose curve; as a rule, active = well fitted curve in the direction sought with a large enough effect; inconclusive = small, poorly fitted or top-dose-only effect, or another doubt; inactive = no such curve, though single readings can be large; an effect the other way counts as inactive or inconclusive. Potency is the fitted concentration of half-maximal effect.

SMILES	p53null 32C kill	NTMT1 inhibitor	OvCa metastasis	p53null 39C tox
Cc1ccc(OCCn2c(CCNC(=O)/C=C/c3cccc(Br)c3)nc3ccccc32)cc1	nt	-1.5%	nt	nt
O=C1CCCC2=C1C(c1[nH]ncc1Cl)NC(=NCc1ccoc1)N2 (stereo not drawn)	nt	8.9%	nt	nt
Cc1cc(Nc2cccc(Cl)c2)nc2ccc(NC(=O)c3cccnc3)cc12	?	?	i	25.1µM*
CC(C)(C)C1CCc2c(sc(NC(=O)CCC(=O)O)c2C(=O)Nc2ccccc2C(F)(F)F)C1 (stereo not drawn)	31.5%	44.7µM*	i	33.1%
c1ccc2cc(OCc3nc4ccccc4[nH]3)ccc2c1	11.2µM*	nt	nt	11.2µM*
Cc1c(C(=O)N(C)CC2CCCO2)[nH]c2c1C(=O)CC(c1ccco1)C2 (stereo not drawn)	nt	-14.0%	nt	nt
Cc1csc(NC(=O)c2sc3nc4c(c(C(F)(F)F)c3c2N)CCC4)n1	nt	27.1µM*!	19.1%	nt
CCc1ccccc1NC(=O)Cn1c(=O)oc2ccccc21	12.0%	2.0%	11.3%	-11.8%
CCCCS(=O)(=O)c1oc(-c2cccs2)nc1S(=O)(=O)c1ccc(F)cc1	22.5%	-3.4%	?	55.2%
NC(=NCCCCCCN=C(N)N=C(N)Nc1ccc(Cl)cc1)N=C(N)Nc1ccc(Cl)cc1	nt	35.5µM*!	-9.4%	nt
CS(=O)(=O)c1ncc(Cl)c(C(=O)N2CCN(c3cccc(Cl)c3)CC2)n1	14.1µM*	-15.0%	?	-95.3%
O=C(NCc1ccccc1)[C@H](Cc1ccccc1)NC(=O)[C@H]1O[C@@H]1C(=O)NCCc1ccc(O)cc1	nt	7.1%	nt	nt
COC(=O)c1ccc2c(c1)S(=O)(=O)N=C2Sc1cc(C)ccc1C	nt	0.6%	nt	nt
O=S(=O)(Nc1ccc(C2CCNCC2)cc1)c1ccc(NCc2cccc(Cl)c2O)cc1	nt	22.4µM*	nt	nt
Cc1ccc(S(=O)(=O)Nc2cc(Br)ccc2C(=O)Nc2nc(-c3ccccc3)cs2)cc1	nt	-21.8%[57.5 µM]	nt	nt
CCCOc1ccc(-c2nc3ccccc3c(=O)o2)cc1	15.8µM*	-19.8%	i	5.01µM*
O=C(Nc1ccc(-n2ccnc2)c(F)c1)Nc1nnc(-c2ccncc2)s1	nt	-7.8%	nt	nt
CN1CCC(c2cn(C)c3ccc(OS(=O)(=O)c4c(F)cccc4F)cc23)CC1	nt	11.7%[57.5 µM]	nt	nt
COc1cc(C(=O)Nc2ccccc2OCc2cc(=O)n3cc(C)sc3n2)cc(OC)c1OC	-2.3%	89.1µM*	i	11.5%
Brc1cnc2nc(SCc3ccccn3)[nH]c2c1	nt	-1.6%	nt	nt
C=C(C)C1CC2(CO)C(=CC1=O)CCC(O)C2C (stereo not drawn)	nt	-6.8%[57.5 µM]	nt	nt
CN(C)c1ccc(C(CNS(=O)(=O)c2ccc(F)cc2)N2CCCC2)cc1 (stereo not drawn)	?	89.1µM*	?	5.5%
Cc1ccccc1C(=O)Nc1cccc(NC(=O)c2ccc(C(C)(C)C)cc2)c1	12.6µM*	-9.2%	?	?
CC(=O)Nc1ccc(-c2nnc(SCC(=O)c3ccc([N+](=O)[O-])cc3)o2)cc1	-14.4%	5.1%	i	12.3%
C/C=C1\NC(=O)[C@H]2CSSCC/C=C\[C@H](CC(=O)N[C@H](C(C)C)C(=O)N2)OC(=O)[C@H](C(C)C)NC1=O	nt	-4.3%	nt	nt
SMILES	p53null 32C kill	NTMT1 inhibitor	OvCa metastasis	p53null 39C tox
O=C(Nc1ccc(F)cc1)c1ncn(-c2ccccc2)n1	?	-15.0%	-0.8%	31.6µM*
CCOC(=O)c1cc(S(=O)(=O)N2CCN(c3cccc(C)c3)C(C)C2)[nH]n1 (stereo not drawn)	8.4%	-1.5%	4.3%	14.2%
O=[S+]([O-])(Nc1ccc(-c2nc3ccccc3[nH]2)cc1)c1ccc2c(c1)OCO2	nt	-12.3%	nt	nt
Cc1ccc(C)c(Cn2c(=O)n(CCCCC(=O)NCc3ccccc3Cl)c(=O)c3ccccc32)c1	17.4%	79.4µM*	i	-14.4%
Cc1ccc(-n2ncc3c(N4CCCCCC4)ncnc32)cc1C	10µM*	-9.9%	-20.1%	-11.4%
COCCNC(=O)c1ccc2nc(CCc3ccccc3)oc2c1	-1.5%	89.1µM*	-8.5%	-5.4%
C=C1C(=O)O[C@@H]2C(OC(=O)/C(C)=C\C)/C(C)=C\C(=O)/C=C(\C)C[C@H](O)[C@@H]12 (stereo partly drawn)	nt	1.1%[29.8 µM]	nt	nt
NC[C@@H](O)c1ccc(O)c(O)c1	nt	-16.5%	nt	nt
CCS(=O)(=O)c1ncc(Cl)c(C(=O)NCc2ccccc2)n1	?	-1.9%	10µM*	-14.8%
CCc1ccc(CCOc2ccc(CC3SC(=O)NC3=O)cc2)nc1 (stereo not drawn)	nt	31.6µM*!	-5.7%	nt
COC(=O)c1ccccc1NC(=O)c1cc2ccccn2n1	-15.4%	nt	?	?
O=C(Cn1ncccc1=O)NCCc1ccccc1	nt	-1.1%	nt	nt
CCc1ccc2occ(CC(=O)Nc3c(C(=O)c4ccc(C)cc4)oc4ccccc34)c2c1	-3.3%	-0.3%	1.8%	-11.3%
O=C(CCS(=O)(=O)c1nc(-c2cccs2)cc(C(F)(F)F)n1)Nc1ccc(Br)cc1	5.1%	8.4%	3.16µM*	47.2%
Cc1ccc(-n2ncc3c(N4CCN(C)CC4)ncnc32)cc1	?	-1.3%	-2.3%	19.1%
CC1CCCN(CCCNC(=O)c2cc(Sc3ccc(F)cc3)nc3ccccc23)C1 (stereo not drawn)	6.0%	2.0%	i	9.9%
Cc1ccc(C(=O)Nc2nnc(SCC(=O)N3CCCc4ccccc43)s2)cc1	1.26µM*	nt	nt	nt
CC1=C(C(=O)c2ccccc2)C(c2ccccc2Cl)N=C(Nc2nc3ccccc3o2)N1 (stereo not drawn)	nt	10.7%	nt	nt
COc1ccc(NC(=O)CC2Nc3cccc4cccc(c34)NC2=O)cc1 (stereo not drawn)	13.0%	79.4µM*	i	-16.8%
C#C[C@]1(O)CC[C@H]2[C@@H]3[C@H](C)CC4=C(CCC(=O)C4)[C@H]3CC[C@@]21C	nt	25.1µM*!	nt	nt
C(=Nc1cccnc1)c1cccs1	nt	-0.1%[57.5 µM]	nt	nt
O=C(O)c1ccc(Nc2nc3ccccc3n3cnnc23)cc1	-9.6%	12.6µM*	6.9%	-3.7%
Cc1ccn2c(Nc3ccc4c(c3)OCCO4)c(-c3cccs3)nc2c1	-15.9%	12.6µM*	-16.6%	7.2%
CCc1ccc(NC(=O)c2cc3ccccn3n2)cc1	10µM*	-1.9%	i	7.94µM*
COCCCNC(=O)c1oc2c(c1C)-c1nn(Cc3cccc(Cl)c3)cc1CC2	19.5%	-21.3%	0.0%	17.8µM*
Cc1cc(N2CCN(C)CC2)nc2ccc(NC(=O)Nc3ccccc3)cc12	?	-11.5%	-20.9%	?
CN(CC(=O)Nc1ccc(N2CCOCC2)cc1)Cc1cccc2ccccc12	nt	-2.8%	nt	nt
COC1CC(C(=O)c2ccc3c(N)ncc(-c4ccc(-c5cnn(C)c5)cc4)c3n2)C1 (stereo not drawn)	nt	1.5%	nt	nt

High-throughput results: PubChem, National Center for Advancing Translational Sciences (NCATS)
